Test results as given in article PMC4336329 (PLoS ONE, 2015).
The whole screen tested about 310,000 compounds, of which about 14,000 (4.5%) showed an effect of 50% or more. The effect is printed as a negative number. What follows is part of a selection rich in strong results, with near analogues and random picks from the rest.

These compounds were tested against human ether-à-go-go-related gene (hERG) potassium channel (human, UniProt Q12809) (assay: primary screen, population patch clamp on CHO cells stably expressing hERG; higher = less effect of the substance).
Sequence of human ether-à-go-go-related gene (hERG) potassium channel (Q12809 whole entry, looked up): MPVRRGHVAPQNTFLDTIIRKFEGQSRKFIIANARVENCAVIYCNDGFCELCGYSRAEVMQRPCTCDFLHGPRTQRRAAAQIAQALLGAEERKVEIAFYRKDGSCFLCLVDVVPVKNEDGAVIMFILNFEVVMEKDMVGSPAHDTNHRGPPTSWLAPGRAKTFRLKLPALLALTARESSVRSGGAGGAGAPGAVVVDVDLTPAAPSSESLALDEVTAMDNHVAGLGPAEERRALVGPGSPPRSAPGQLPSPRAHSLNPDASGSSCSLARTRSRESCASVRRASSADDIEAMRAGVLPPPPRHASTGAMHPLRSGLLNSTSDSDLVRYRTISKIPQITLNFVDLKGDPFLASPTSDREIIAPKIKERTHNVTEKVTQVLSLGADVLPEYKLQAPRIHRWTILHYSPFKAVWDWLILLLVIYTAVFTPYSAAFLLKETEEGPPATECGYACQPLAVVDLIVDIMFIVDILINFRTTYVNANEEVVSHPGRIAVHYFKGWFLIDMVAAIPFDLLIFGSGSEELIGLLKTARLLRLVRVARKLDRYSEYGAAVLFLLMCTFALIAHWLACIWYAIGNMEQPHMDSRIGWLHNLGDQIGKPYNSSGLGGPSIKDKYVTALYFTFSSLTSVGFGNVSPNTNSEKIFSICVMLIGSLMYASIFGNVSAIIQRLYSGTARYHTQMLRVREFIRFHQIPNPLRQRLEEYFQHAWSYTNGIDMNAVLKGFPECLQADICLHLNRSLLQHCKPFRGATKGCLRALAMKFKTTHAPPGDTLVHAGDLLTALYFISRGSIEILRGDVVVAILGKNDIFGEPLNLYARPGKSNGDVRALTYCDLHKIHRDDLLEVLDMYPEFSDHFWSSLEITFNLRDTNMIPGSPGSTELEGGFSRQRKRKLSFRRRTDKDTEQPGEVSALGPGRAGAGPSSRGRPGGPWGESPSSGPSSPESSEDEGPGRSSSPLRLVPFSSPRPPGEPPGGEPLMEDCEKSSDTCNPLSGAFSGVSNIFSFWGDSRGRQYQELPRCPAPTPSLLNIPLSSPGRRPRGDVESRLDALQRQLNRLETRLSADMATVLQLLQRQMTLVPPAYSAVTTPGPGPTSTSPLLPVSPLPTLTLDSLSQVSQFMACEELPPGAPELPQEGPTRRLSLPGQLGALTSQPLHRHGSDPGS
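Further: peak tail current of the secondary pulse compared with the same well before compound.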

| SMILES | hERG current change (%, negative = inhibition) at 10uM |
| --- | --- |
| CC(C)(C)c1ccc(C(=O)N2CCC(C(=O)NC3CC3)CC2)cc1 | -2.74% |
| Nc1ncnc2c1ncn2C1O[C@H](CO)[C@@H](O)[C@@H]1O (stereo partly drawn) | -8.74% |
| Cc1c(CCO)c(=O)n(C)n1C(=O)c1ccc(F)cc1 | 2.6% |
| O=C(O)C(=O)O.c1ccc(-c2ccccc2OCCOCCN2CCNCC2)cc1 | 2.27% |
| OCCCc1nc2n(n1)C(c1ccccc1)C=C(c1ccc(F)cc1)N2 (stereo not drawn) | -12.8% |
| O=C1CC(c2ccccc2Cl)CC(O)=C1C=Nc1ccccc1 (stereo not drawn) | 0.512% |
| CC1(C)CC(C(CC(=O)O)c2ccccc2)CCO1 (stereo not drawn) | 28.9% |
| Cc1ccc(C2=CC(c3ccc(C)cc3)n3ncnc3N2)cc1 (stereo not drawn) | -17.6% |
| Cc1cc(=O)oc2cc(OCC(=O)NC3CC(C)(C)NC(C)(C)C3)ccc12 | -34.2% |
| CCCN1CCN(CCCNC(=O)C2CCCN(c3nc4ccc(OCC)cc4s3)C2)CC1 (stereo not drawn) | -56.7% |
| Cn1c(=O)[nH]c(=O)c2c1nc(Br)n2CCCSc1nc2ccccc2o1 | -66.8% |
| Cc1cc(C)c(NC(=O)Cn2cc3c(n2)CCCC3)c(C)c1 | 10.4% |
| O=C(Nc1ccccc1C(F)(F)F)N1CCN(c2ccc3nncn3n2)CC1 | -1.32% |
| Cc1nn(C)c(C)c1S(=O)(=O)N(CC(=O)NCCCN1CCC(C)CC1)c1ccc(C(C)C)cc1 | -64.7% |
| O=c1c2cc(NC(=S)N3CCCCCC3)ccc2nc2n1CCCCC2 | -43.9% |
| Cl.OC(COCc1ccccc1)CN1CCc2ccccc2C1 (stereo not drawn) | -25.7% |
| COC(=O)c1ccccc1C(=O)N1CCOCCN(C(=O)c2ccccc2C(=O)OC)CCOCC1 | 0.0748% |
| Cc1cccn2c(=O)c(C=NCc3ccccc3)c(NCCO)nc12 | 0.417% |
| CC(C)CNS(=O)(=O)c1cc(C(=O)OCC(=O)N(C)C2CCS(=O)(=O)C2)c(Cl)cc1Cl (stereo not drawn) | -13% |
| O=C(Nc1ccc(OC(F)F)cc1)c1cc(S(=O)(=O)N2CCCCC2)ccc1N1CCOCC1 | -65.8% |

| SMILES | hERG current change (%, negative = inhibition) at 10uM |
| --- | --- |
| Cc1ccc(-c2nnc(OCc3cccnc3)c3ccccc23)cc1 | -75.7% |
| Nc1nnc(SCC(=O)NC2CCCCCCC2)s1 | 16.9% |
| CC(=O)c1ccc(N2CCN(C(=O)Cc3cccs3)CC2)cc1 | -33.3% |
| CCOC(=O)c1c(NC(=O)CSc2nnc(-c3cccc(C)c3)n2CC)sc(C(C)=O)c1C | -18.9% |
| COC(=O)c1ccccc1NC(=O)c1cc[n+](C)cc1 | 11.8% |
| CCN(CC)C(=S)Nc1ccc(OC(F)F)cc1 | -28.6% |
| COc1ccc(OC)c(C(c2nnnn2C2CCCC2)N2CCc3ccccc3C2)c1 (stereo not drawn) | -11.1% |
| CN(C)S(=O)(=O)c1ccc(NC(=O)Cn2ccsc2=N)cc1 | 13.7% |
| COCCCn1c(SCC(=O)Nc2sc3c(c2C#N)CCCC3)nnc1-c1ccncc1 | -49.4% |
| CS/C(=N/S(=O)(=O)c1ccc(C)cc1)c1ccccc1 | -3.56% |
| C1=C(c2c[nH]c3ccccc23)CCNC1 | 7.59% |
| CN(C)c1ccc2c(O)cc(=O)n(C)c2c1 | 6.76% |
| CC(=O)Nc1ccc(S(=O)(=O)NNC(=O)c2cccc(Cl)c2)cc1 | 8.3% |
| COc1c(O)cccc1[C@@H](O)C1CCN(CCc2ccc(F)cc2)CC1 | -55.8% |
| CSc1cccc(NC(=S)N(CCN(C)C)C(C)c2ccncc2)c1 (stereo not drawn) | -50.6% |
| C#CC[N+](C)(C)CCCCCCCCCCCC.[Br-] | -50.7% |
| Cc1cc(=S)c2cccc(C)c2[nH]1 | 9.4% |
| O=C(O)COc1ccccc1/C=C1\SC(=S)N(c2cccnc2)C1=O | -10.1% |
| CCN(CC)CCCNC(=O)c1oc2ccc3c(c2c1C)C(O)CC(C)(C)O3 (stereo not drawn) | -4.08% |
| COc1ccc(NC(=O)c2cc3c(=O)n4ccccc4nc3n2C)c(OC)c1 | 2.99% |

| SMILES | hERG current change (%, negative = inhibition) at 10uM |
| --- | --- |
| N#CC(C(=O)NC1CC1)c1nc2ccccc2nc1N1CCCC1 (stereo not drawn) | -7.63% |
| CCC(=O)c1ccc(OCC(O)CN2CCc3ccccc3C2)cc1.Cl (stereo not drawn) | -63.7% |
| O=C(COC(=O)C1=NNC(=O)CC1)NCCc1ccccc1 | 17.4% |
| Cn1c(SCC(=O)N2CCCc3ccccc32)nc2cccnc21 | 9.85% |
| CC(=O)C[C@H]1c2ccccc2S(=O)(=O)N1c1ccccc1 | 23% |
| C/C(=N\N=c1/sc2ccccc2n1C)c1ccc(N2CCOCC2)cc1 | 18.9% |
| COc1ccc(CCNC(=S)NCCc2ccc(OC)c(OC)c2)cc1OC | 5.11% |
| O=[N+]([O-])c1ccc(/C=N/Nc2nc(N3CCCC3)nc(N3CCCC3)n2)o1 | 1.41% |
| Cc1cc2sc3ccccc3c(=O)c2c(C)c1O | 21.6% |
| CC(C)=NN1C(c2nonc2N)=NOC1(C)C | 6.47% |
| COc1ccc(S(=O)(=O)N2CCC(C(=O)NCCC(=O)NCc3ccncc3)CC2)cc1 | 11% |
| CN1/C(=C\C(=O)COC(=O)C2COc3ccccc3O2)C(C)(C)c2ccccc21 (stereo not drawn) | 9.13% |
| O=C1N/C(=N/S(=O)(=O)c2ccccc2)S/C1=C/c1cccnc1 | 1.74% |
| CC1CCN(S(=O)(=O)c2ccc3c(c2)N(CC(=O)NCCN2C(C)CCCC2C)C(=O)CS3)CC1 (stereo not drawn) | -52.7% |
| Cc1sc2nc(SCC(=O)NCc3ccco3)n(Cc3ccccc3)c(=O)c2c1C | -3.84% |
| O=C(c1cc(F)ccc1F)C1CCCN(Cc2cccc(Cl)c2)C1 (stereo not drawn) | 4.01% |
| CS(=O)(=O)N1CCN(C2CCN(Cc3ccccc3)CC2)CC1 | -1.48% |
| CC(C)Cn1c(SCC(=O)N(C)C2CCS(=O)(=O)C2)nc2cc(Cl)ccc2c1=O (stereo not drawn) | -31.5% |
| COc1ccccc1CCc1nnc(CCC(=O)N(C)Cc2cccc3cnccc23)o1 | -35.3% |
| Nc1nonc1C(=O)NCCNC(=O)c1cccs1 | -58.7% |
